# About 8,800 targets were measured; listed, in parts, are those with a hit and a random draw of the rest. About 0.5% of all pairs of compound and target were hits. A number with no mark means an inactive call.
# Columns and labels:
# Experiment in all cases: log2 fold change, soluble protein after heating vs DMSO (PISA); higher = thermal stabilisation; K562 lysate, 10 uM; active = over 0.2 and 3.5 SD of the protein, either way, in both replicates (recomputed)
# [1] = compound: CS(=O)(=O)CCNCc1ccc(-c2ccc3ncnc(Nc4ccc(OCc5cccc(F)c5)c(Cl)c4)c3c2)o1 [lapatinib]
# Outline: (§1)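 Pellets of K562 cells were dounce-homogenised in PBS pH 7.4 with 1 mM MgCl2, and the crude extract was held at 1 mg/mL protein for a 30 min treatment with 10 μM compound. Aliquots were heated for 3 min over 48°C-58°C and pooled before NP-40 was added to 0.5% at 4°C. The supernatant from 21,000xg for 90 min was quantified by TMTpro 16plex LC-MS/MS with channel sums equalised. Values are reported from duplicates as log-two fold change in thermal stability relative to solvent controls.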
# [2] = compound: CS(=O)(=O)N1CCN(Cc2cc3nc(-c4cccc5[nH]ncc45)nc(N4CCOCC4)c3s2)CC1 [pictilisib]
# Outline: as §1
# [3] = compound: C[C@@H](Oc1cc(-c2cnn(C3CCNCC3)c2)cnc1N)c1c(Cl)ccc(F)c1Cl [crizotinib]
# Outline: as §1
# [4] = compound: C[C@H](C1=CC=C(C=C1)C(=O)NC2=C3C=CNC3=NC=C2)N
# Outline: as §1
# [5] = compound: C[C@H](Nc1ncnc2nc[nH]c12)c1cc2cccc(Cl)c2c(=O)n1-c1ccccc1 [duvelisib]
# Outline: as §1
# [6] = compound: Cc1cc(Nc2cc(CN3CCOCC3)c3nc(C)c(Cc4ccc(Cl)cc4F)n3n2)n[nH]1 [gandotinib]
# Outline: as §1
# [7] = compound: Cc1cc(Nc2cc(N3CCN(C)CC3)nc(Sc3ccc(NC(=O)C4CC4)cc3)n2)n[nH]1 [tozasertib]
# Outline: as §1
# [8] = compound: Cc1ccc(-n2nc(C(C)(C)C)cc2NC(=O)Nc2ccc(OCCN3CCOCC3)c3ccccc23)cc1 [doramapimod]
# Outline: as §1
# [9] = compound: Cc1ccc(NC(=O)c2ccc(CN3CC[C@H](N(C)C)C3)c(C(F)(F)F)c2)cc1Nc1nccc(-c2cncnc2)n1 [bafetinib]
# Outline: as §1
# [10] = compound: Cc1cccc(CC(=O)N2CCc3c2ccc(-c2cn(C)c4ncnc(N)c24)c3F)n1
# Outline: as §1
# [11] = compound: Cc1cn(-c2cc(NC(=O)c3ccc(C)c(Nc4nccc(-c5cccnc5)n4)c3)cc(C(F)(F)F)c2)cn1 [nilotinib]
# Outline: as §1
# [12] = compound: Cc1nc(Nc2n[nH]c3c2CN(C(=O)N[C@H](CN(C)C)c2ccccc2)C3(C)C)c2sccc2n1
# Outline: as §1
# [13] = compound: Cc1nc(Nc2ncc(C(=O)Nc3c(C)cccc3Cl)s2)cc(N2CCN(CCO)CC2)n1 [dasatinib]
# Outline: as §1
# [14] = compound: Cc1ncc(-c2ccnc(Nc3ccc(S(C)(=O)=O)cc3)n2)n1C(C)C
# Outline: as §1
# [15] = compound: Cn1cc(-c2ccc3c(c2)CCN3C(=O)Cc2cccc(C(F)(F)F)c2)c2c(N)ncnc21
# Outline: as §1
# [16] = compound: Cn1cc(CNCC2CCN(c3ncc(C(=O)NO)cn3)CC2)c2ccccc21 [quisinostat]
# Outline: as §1
# [17] = compound: Cn1cncc1[C@@](N)(c1ccc(Cl)cc1)c1ccc2c(c1)c(-c1cccc(Cl)c1)cc(=O)n2C [tipifarnib]
# Outline: as §1
# [18] = compound: NC(=O)Nc1cc(-c2cccc(F)c2)sc1C(=O)N[C@H]1CCCNC1
# Outline: as §1
# [19] = compound: NC(=O)c1cnc(N[C@@H]2CCCC[C@@H]2N)nc1Nc1cccc(-n2nccn2)c1
# Outline: as §1
# [20] = compound: NC1(c2ccc(-c3nc4ccn5c(=O)[nH]nc5c4cc3-c3ccccc3)cc2)CCC1
# Outline: as §1
# UniProt Q13042, sequence (Q13042 whole entry, looked up): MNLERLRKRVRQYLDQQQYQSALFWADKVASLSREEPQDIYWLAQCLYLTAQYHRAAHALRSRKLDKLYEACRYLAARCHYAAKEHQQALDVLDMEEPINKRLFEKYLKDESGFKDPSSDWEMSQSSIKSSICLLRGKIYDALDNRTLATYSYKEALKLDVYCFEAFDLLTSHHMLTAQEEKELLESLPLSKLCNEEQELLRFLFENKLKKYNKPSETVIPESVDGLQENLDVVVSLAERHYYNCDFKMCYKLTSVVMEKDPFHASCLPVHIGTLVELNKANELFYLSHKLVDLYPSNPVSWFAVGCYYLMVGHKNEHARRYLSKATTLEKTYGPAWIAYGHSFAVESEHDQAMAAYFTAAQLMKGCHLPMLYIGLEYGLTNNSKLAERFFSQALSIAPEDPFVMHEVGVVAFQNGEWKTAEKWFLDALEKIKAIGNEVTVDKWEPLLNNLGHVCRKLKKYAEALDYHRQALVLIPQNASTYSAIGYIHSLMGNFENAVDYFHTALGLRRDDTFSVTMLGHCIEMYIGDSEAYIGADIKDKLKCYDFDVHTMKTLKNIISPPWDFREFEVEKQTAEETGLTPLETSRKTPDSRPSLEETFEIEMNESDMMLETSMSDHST
# UniProt Q00535, sequence (Q00535 whole entry, looked up): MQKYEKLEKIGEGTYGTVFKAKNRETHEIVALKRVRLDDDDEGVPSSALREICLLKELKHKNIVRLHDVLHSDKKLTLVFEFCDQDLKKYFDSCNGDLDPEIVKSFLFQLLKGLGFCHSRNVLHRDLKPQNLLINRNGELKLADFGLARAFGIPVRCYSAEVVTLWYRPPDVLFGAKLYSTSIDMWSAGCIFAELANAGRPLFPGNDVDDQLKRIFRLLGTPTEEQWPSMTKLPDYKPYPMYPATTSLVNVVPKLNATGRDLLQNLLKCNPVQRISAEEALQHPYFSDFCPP
# UniProt P49069, sequence (P49069 whole entry, looked up): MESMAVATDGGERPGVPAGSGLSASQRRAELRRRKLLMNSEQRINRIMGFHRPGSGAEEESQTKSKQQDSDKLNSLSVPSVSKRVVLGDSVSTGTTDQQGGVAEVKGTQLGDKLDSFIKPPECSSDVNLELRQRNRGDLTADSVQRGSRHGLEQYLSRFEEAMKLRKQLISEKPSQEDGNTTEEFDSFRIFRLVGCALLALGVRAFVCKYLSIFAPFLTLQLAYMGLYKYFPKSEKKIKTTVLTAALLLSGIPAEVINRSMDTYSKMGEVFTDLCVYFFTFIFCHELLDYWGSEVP
# UniProt O75081, sequence (O75081 whole entry, looked up): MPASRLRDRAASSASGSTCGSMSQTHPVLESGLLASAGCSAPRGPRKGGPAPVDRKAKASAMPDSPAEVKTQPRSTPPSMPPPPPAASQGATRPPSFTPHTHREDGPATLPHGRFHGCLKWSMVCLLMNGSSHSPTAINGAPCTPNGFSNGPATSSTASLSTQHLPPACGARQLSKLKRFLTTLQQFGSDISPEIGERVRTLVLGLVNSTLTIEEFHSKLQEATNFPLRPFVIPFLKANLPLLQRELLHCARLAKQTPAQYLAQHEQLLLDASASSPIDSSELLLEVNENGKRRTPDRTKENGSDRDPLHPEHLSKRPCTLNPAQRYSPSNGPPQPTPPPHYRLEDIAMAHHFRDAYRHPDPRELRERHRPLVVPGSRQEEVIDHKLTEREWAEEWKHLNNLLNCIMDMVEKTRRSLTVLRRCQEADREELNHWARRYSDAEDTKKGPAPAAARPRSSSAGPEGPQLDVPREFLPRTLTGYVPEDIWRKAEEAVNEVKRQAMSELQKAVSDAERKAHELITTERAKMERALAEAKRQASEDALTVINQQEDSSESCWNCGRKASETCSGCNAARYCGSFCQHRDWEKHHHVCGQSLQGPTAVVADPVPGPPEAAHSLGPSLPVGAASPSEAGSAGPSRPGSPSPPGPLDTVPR
# UniProt Q8N5S9, sequence (Q8N5S9 whole entry, looked up): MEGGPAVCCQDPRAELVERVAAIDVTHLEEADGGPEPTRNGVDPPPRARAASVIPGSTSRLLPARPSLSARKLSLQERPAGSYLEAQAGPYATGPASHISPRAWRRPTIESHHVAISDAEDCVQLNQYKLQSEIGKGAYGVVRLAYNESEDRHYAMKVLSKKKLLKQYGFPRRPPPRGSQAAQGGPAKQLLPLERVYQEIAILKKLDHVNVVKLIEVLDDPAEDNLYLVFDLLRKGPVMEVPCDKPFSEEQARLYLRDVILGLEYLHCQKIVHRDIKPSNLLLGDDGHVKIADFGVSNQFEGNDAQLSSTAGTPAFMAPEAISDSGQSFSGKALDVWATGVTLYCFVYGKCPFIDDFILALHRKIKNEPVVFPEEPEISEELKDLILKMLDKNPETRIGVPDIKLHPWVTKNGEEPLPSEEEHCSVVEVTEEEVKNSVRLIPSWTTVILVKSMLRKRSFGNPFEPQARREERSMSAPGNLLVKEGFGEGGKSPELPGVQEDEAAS
# UniProt Q6P4E1, sequence (Q6P4E1 whole entry, looked up): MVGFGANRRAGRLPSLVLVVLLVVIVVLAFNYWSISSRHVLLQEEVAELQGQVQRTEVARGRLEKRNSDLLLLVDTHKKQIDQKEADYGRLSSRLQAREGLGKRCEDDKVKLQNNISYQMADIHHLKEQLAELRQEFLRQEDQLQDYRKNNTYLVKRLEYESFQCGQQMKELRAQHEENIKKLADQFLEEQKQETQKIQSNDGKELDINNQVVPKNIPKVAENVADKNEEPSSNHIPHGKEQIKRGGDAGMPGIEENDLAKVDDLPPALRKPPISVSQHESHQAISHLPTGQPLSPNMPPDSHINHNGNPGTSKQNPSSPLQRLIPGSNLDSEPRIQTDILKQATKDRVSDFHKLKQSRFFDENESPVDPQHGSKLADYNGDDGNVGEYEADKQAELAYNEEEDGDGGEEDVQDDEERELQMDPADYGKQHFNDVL
# UniProt O95352, sequence (O95352 whole entry, looked up): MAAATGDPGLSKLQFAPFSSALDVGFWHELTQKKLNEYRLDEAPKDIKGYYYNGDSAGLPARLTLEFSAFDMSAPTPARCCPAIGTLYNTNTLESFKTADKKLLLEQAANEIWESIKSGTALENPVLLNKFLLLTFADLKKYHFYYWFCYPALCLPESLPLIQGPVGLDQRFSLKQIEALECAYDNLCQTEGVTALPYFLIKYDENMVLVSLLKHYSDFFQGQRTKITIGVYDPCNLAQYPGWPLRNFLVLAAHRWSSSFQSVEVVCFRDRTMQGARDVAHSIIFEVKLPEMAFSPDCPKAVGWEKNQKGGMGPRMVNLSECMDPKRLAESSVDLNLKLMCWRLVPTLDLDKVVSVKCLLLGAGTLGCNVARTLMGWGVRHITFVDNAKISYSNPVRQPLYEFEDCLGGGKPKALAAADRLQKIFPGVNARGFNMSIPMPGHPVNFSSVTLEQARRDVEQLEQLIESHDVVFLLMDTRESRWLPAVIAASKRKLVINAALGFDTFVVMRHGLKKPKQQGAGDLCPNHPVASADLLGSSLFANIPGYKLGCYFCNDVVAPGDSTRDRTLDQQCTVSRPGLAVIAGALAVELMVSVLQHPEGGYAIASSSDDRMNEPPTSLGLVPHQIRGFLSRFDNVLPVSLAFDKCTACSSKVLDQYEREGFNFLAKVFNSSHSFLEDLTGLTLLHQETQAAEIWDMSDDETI
# UniProt O75909, sequence (O75909 whole entry, looked up): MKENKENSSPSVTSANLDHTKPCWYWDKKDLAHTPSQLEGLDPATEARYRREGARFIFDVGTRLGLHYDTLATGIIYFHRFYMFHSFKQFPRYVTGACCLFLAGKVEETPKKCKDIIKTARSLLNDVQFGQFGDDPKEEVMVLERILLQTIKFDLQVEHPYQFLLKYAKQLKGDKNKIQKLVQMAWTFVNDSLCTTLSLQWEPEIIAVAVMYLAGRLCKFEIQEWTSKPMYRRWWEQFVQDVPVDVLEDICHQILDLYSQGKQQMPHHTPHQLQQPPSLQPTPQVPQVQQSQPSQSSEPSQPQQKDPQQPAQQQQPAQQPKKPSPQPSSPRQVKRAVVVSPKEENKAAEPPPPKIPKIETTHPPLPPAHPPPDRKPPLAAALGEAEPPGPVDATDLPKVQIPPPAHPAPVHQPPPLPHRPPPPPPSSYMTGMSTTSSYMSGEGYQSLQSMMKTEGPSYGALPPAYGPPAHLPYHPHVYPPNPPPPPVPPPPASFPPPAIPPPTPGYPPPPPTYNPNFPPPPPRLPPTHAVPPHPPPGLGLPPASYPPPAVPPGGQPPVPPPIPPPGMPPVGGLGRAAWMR
# UniProt P18859, sequence (P18859 whole entry, looked up): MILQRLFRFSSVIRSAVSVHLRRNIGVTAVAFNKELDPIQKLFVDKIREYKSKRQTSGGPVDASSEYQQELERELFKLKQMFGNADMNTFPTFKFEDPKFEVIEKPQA
# UniProt Q9H3Q1, sequence (Q9H3Q1 whole entry, looked up): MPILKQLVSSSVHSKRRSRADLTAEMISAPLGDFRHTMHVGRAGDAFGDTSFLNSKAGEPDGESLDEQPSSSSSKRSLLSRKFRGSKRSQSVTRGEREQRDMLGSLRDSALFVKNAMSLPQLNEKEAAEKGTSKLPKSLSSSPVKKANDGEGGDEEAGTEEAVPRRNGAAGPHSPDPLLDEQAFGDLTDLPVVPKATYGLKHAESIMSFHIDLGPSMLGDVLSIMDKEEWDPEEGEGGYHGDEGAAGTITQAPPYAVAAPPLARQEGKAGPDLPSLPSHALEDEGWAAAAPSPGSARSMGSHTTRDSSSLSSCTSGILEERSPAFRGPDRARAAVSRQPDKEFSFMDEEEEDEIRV
# UniProt Q8N4Q1, sequence (Q8N4Q1 whole entry, looked up): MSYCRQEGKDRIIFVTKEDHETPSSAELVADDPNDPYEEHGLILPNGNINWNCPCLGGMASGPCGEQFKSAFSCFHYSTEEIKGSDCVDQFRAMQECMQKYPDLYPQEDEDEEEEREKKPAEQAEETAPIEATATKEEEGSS
Target,log2 fold change [1],log2 fold change [2],log2 fold change [3],log2 fold change [4],log2 fold change [5],log2 fold change [6],log2 fold change [7],log2 fold change [8],log2 fold change [9],log2 fold change [10],log2 fold change [11],log2 fold change [12],log2 fold change [13],log2 fold change [14],log2 fold change [15],log2 fold change [16],log2 fold change [17],log2 fold change [18],log2 fold change [19],log2 fold change [20]
CDK9 isoform 2 (UniProt P50750),-0.103,0.034,0.067,0.066,-0.026,0.074,-0.108,-0.02,-0.125,-0.056,-0.035,0.255,0.003,0.403 (active),-0.007,-0.028,-0.016,0.009,0.078,-0.04
ATP5PF isoform 2 (UniProt P18859),0.04,-0.088,0.054,0.591 (active),-0.021,-0.185,-0.018,-0.083,0.221,-0.19,0.059,0.046,0.026,0.164,-0.013,0.11,0.066,-0.058,-0.029,-0.051
CBFA2T3 (UniProt O75081),0.041,-0.038,0.013,0.017,0.006,-0.001,-0.014,0.007,-0.007,0.05,-0.018,0.02,-0.026,-0.019,-0.008,-0.07,-0.047,0.043,0,0.001
CDK5 (UniProt Q00535),-0.094,0.095,-0.031,-0.024,0.03,0.451,0.014,0.423,-0.008,-0.023,-0.013,0.23,0.022,0.541 (active),0.019,-0.132,0.003,0.044,0.05,-0.112
BRD4 (UniProt O60885),0.044,0.015,-0.03,-0.06,0.013,0.019,-0.031,0.016,-0.024,-0.006,0.034,-0.009,-0.018,0.019,-0.001,-0.091,-0.019,0.013,-0.051,-0.008
CASC4 (UniProt Q6P4E1),-0.038,0.069,0.019,-0.088,0.051,0.016,0.067,0.057,-0.045,0.02,-0.072,-0.006,0.037,0.053,0.029,0.021,-0.033,-0.024,0.035,-0.011
CDC42EP4 (UniProt Q9H3Q1),0.031,0.029,-0.017,-0.047,-0.029,0.223 (active),-0.017,0.157,-0.027,0.102,0.061,-0.043,0.039,-0.026,-0.028,-0.045,0.006,-0.02,-0.025,0.02
CAMLG (UniProt P49069),0.009,-0.039,0.014,0.179,-0.001,-0.058,-0.037,-0.005,0,-0.12,0.048,-0.082,0.017,-0.069,0.064,0.01,-0.084,0.005,-0.009,0.046
CAMKK1 isoform 2 (UniProt Q8N5S9),0.061,-0.074,-0.023,0.032,-0.069,0.424 (active),-0.067,0.016,-0.021,-0.033,-0.013,0.144,0.05,0.064,0.189,-0.072,-0.064,0.047,-0.002,0.007
CHCHD4 isoform 2 (UniProt Q8N4Q1),0.045,0.092,-0.085,-0.316,0.022,0.217,-0.041,0.047,-0.029,0.198,-0.029,0.023,-0.035,-0.031,-0.018,-0.156,0.018,0.032,-0.008,-0.028
CDC16 (UniProt Q13042),0.016,0,0.009,0.047,0.011,-0.095,0.06,0.014,-0.039,-0.057,-0.013,0.023,-0.012,-0.027,0.019,0.01,0.017,0.024,-0.019,-0.014
CCNK isoform 4 (UniProt O75909),0.001,0.013,-0.008,-0.213 (active),0.044,0.161,-0.023,0.113,-0.051,0.109,0.011,-0.03,-0.051,-0.009,0.003,0.009,-0.004,-0.006,-0.005,-0.011
ATG7 (UniProt O95352),0.006,-0.002,-0.015,-0.037,0,-0.035,-0.015,0.02,-0.024,0.006,0.02,-0.03,-0.026,-0.032,0.037,-0.039,0.03,0.058,0.01,-0.02
BLM (UniProt P54132),-0.007,-0.068,-0.003,0.192,0.018,-0.267 (active),0.057,0.018,-0.049,-0.251,-0.002,0.014,-0.013,0,0.048,0.109,0.041,-0.013,-0.025,0.018
CES2 isoform 4 (UniProt O00748),0.027,0.32,0.079,-0.003,0.021,0.016,0,0.015,0.154,0.036,-0.073,-0.115,0.065,0.098,-0.087,-0.042,0.05,-0.029,0.033,0.001
CDK11B (UniProt P21127),-0.017,-0.006,0.461 (active),-0.012,0,0.399 (active),0.02,0.031,-0.042,0.007,-0.006,-0.015,-0.028,0.087,0.068,-0.023,0.01,0.018,0.009,-0.018

# — the supplement of paper PMC10849652
